Active and inactive are the calls of the source. The call rests on the fitted dose curve; in most records, active means well fitted curve in the direction sought with a large enough effect; inconclusive means small, poorly fitted or top-dose-only effect, or another doubt; inactive means no such curve, though single readings can be large; an effect the other way counts as inactive or inconclusive.

The target of the first experiment is Cytochrome P450 3A4 (Homo sapiens) (UniProt P08684). The experiment in a line: qHTS Assay for Activators of Cytochrome P450 3A4 (AID 885). Further: nearly all actives have a fitted effect of over 65% in size. As to conditions: recombinant CYP3A4, Luciferin-PPXE luminescence, 60 min; series mostly up to 57.1 µM. Put shortly: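 Luminescent readout of luciferin formed from 25 uM Luciferin-PPXE (KM level) by 20 nM CYP3A4 in 200 mM KPO4, with 60 min NADPH-driven reaction at room temperature after 10 min compound exposure. Ketoconazole (57 uM) defined 100% inhibition.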
Chain of Cytochrome P450 3A4 (Homo sapiens) (P08684 whole entry, looked up): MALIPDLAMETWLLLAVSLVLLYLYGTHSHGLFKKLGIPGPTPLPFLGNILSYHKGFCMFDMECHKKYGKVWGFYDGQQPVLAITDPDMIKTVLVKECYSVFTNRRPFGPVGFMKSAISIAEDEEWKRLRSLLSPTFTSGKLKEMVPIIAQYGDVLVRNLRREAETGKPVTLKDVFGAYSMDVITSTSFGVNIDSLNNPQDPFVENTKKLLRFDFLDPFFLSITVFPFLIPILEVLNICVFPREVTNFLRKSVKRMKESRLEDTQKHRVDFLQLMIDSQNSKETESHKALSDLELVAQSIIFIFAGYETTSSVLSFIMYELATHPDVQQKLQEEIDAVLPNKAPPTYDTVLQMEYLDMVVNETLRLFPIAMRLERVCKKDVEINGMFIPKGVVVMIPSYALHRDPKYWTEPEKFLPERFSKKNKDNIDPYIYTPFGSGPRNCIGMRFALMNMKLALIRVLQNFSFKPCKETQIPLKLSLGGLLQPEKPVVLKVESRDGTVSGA
For orientation: qHTS replaces the single test concentration by a dilution series.
With `NS(=O)(=O)Cc1noc2ccccc12`, the result was inactive. On the same count and under the same terms, to `CN1CCC[C@@H]1CCO[C@](C)(c1ccccc1)c1ccc(Cl)cc1` belongs “inactive”; to `O=C(CCCN1CC=C(n2c(=O)[nH]c3ccccc32)CC1)c1ccc(F)cc1`, “inactive”. As for `CN(C)CCC[C@@]1(c2ccc(F)cc2)OCc2cc(C#N)ccc21`, the outcome was inactive. The same measure, in the same setting: as for `COc1cc(N)c(Cl)cc1C(=O)NC1CCN(Cc2ccccc2)CC1`, the entry is “inactive”.

Tested on in a further experiment: not listed separately
The experiment in a line: Confirmation and Secondary Assay for Modulators of Hemoglobin Beta Chain Splicing at IVS2 654 locus (AID 910).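 Further: per-well total GFP intensity by laser scanning cytometry after 2-day treatment.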 The note with it: HeLa EGFP-654 splicing reporter, GFP fluorescence, 48 h; series mostly up to 46.1 µM. The procedure, abridged: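 HeLa cells stably carrying EGFP interrupted by mutant beta-globin IVS2-654 intron (CMV-driven) were treated with compound for 2 days at 37C; corrected splicing was scored as total peak GFP intensity per well (488 nm excitation, 500-520 nm emission).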
On to `CCOc1ccc(NC(C)=O)cc1`, for which the compound was called inactive. On to `COc1ccc(C(Cl)=C(c2ccc(OC)cc2)c2ccc(OC)cc2)cc1`, for which the compound was called inactive.

As for `O=C(O)P(=O)(O)O`, the call was inactive. Regarding `O=C(O)c1ccc(S(=O)(=O)N(Cl)Cl)cc1`, the outcome was inactive.

On to `CCC(Cc1c(I)cc(I)c(N)c1I)C(=O)O` (stereo not given), for which the compound was classed as inactive.

Consider `Oc1c(Cl)cc(Cl)c(Cl)c1Cc1c(O)c(Cl)cc(Cl)c1Cl`, for which the compound was called inactive. For `CCCN(CCC)S(=O)(=O)c1ccc(C(=O)O)cc1`, the compound was classed as inactive. Still for that read-out and setting: as for `COc1cc(C(=O)NCc2ccc(OCCN(C)C)cc2)cc(OC)c1OC`, the entry is “inactive”; as for `CCCCCN=C(N)N/N=C/c1c[nH]c2ccc(OC)cc12`, “inactive”.

On to `COc1ccc(C(=O)c2ccccc2)c(O)c1`, for which the compound was classed as inactive. Same read-out and setting: to `O=C(CCCN1CC=C(n2c(=O)[nH]c3ccccc32)CC1)c1ccc(F)cc1` belongs “inactive”. The same measure, in the same setting: to `Oc1ccc(Cl)cc1Cc1cc(Cl)ccc1O` belongs “inactive”; to `CC(=O)NO`, “inactive”.

For the compound `O=C(O)CCNC(=O)c1ccccc1`, the result was inactive. Still for that read-out and setting: as for `CN(C)C(=O)Nc1ccc(Cl)c(Cl)c1`, the entry is “inactive”; as for `CN(C)CCC[C@@]1(c2ccc(F)cc2)OCc2cc(C#N)ccc21`, “inactive”; as for `CCCCC(CC)CN1CN(CC(CC)CCCC)CC(C)(N)C1` (stereo not given), “inactive”. `O=C1C(=O)c2ccccc2C(O)=C1C1CCC(c2ccc(Cl)cc2)CC1` (stereo not given): the outcome was inactive. Turning to `COc1cc(N)c(Cl)cc1C(=O)NC1CCN(Cc2ccccc2)CC1`, the result was inactive. The same measure, in the same setting: to `NC(=O)c1ccccc1O` belongs “inactive”.

These data come from PubChem BioAssay (NCATS).
